# Sampled rows, rich in hits. Any-hit rate of the full collection: about 2.6%.
# BaF3 parental – parental Ba/F3 cell viability inhibition, counter-screen for JAK2V617F inhibitor project, murine pro-B, CellTiter-Glo luminescence; 220,000 tested, 1.1% active; AID 1486, 2009; CellTiter-Glo ATP luminescence; inhibition, % at 5.6 µM;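 active = inhibition above a per-campaign cutoff, the mean inhibition of all tested compounds plus 3 SD, cut at about 27% in these data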;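 also: 0% = DMSO wells and 100% = JAK Inhibitor I control wells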
# KLF5 inhibitor – KLF5 expression inhibitors, primary screen, DLD-1 cells, luminescence; 290,000 tested, 0.23% active; DLD-1 KLF5 promoter-luciferase reporter; inhibition, % at 5 µM;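 active = inhibition above a per-plate limit of that plate's mean compound inhibition plus 3 SD, cut at about 60% in these data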;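 also: 0% = DMSO wells and 100% = LY294002 at 200 µM; higher means less KLF5 promoter-driven luciferase light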
# IEC-6 tox – cytotoxicity in IEC-6 intestinal epithelial cells, primary screen, cytotoxicity control for KLF5 inhibitor project, cell-based, luminescence; inhibition, % at 5 µM; IEC-6 cytotoxicity, luminescence viability; 290,000 tested, 0.78% active; in the data active = inhibition above about 22%;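 also: 0% = plate median of test compound wells and 100% = cytotoxic reference compound wells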
# FID counter – compounds displacing fluorescent DNA intercalator, primary screen, artefact control for HCV NS3 helicase inhibitor project, biochemical, FID fluorescence; inhibition, % at 7.9 µM; DNA fluorescent intercalator displacement; 290,000 tested, 0.17% active; in the data active = inhibition above about 37%;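 also: 0% = vehicle and 100% = reference compound; higher means more ethidium bromide displaced from hairpin DNA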
# GPR7 antagonist – GPR7 receptor antagonists, primary screen, cell-based, fluorescence, single concentration. GPR7-expressing cells, fluorescence antagonist assay. AID 1861, 2009. inhibition, % at 4.4 µM. 290,000 tested, 1.1% active. Neuropeptides B/W receptor type 1 (Homo sapiens), P48145; in the data active = inhibition above about 16%, passing the limit was not always enough;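 also: cells stimulated with the agonist NPW; 0% = agonist with vehicle and 100% = vehicle without agonist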
# Target sequence (P48145 whole entry, looked up): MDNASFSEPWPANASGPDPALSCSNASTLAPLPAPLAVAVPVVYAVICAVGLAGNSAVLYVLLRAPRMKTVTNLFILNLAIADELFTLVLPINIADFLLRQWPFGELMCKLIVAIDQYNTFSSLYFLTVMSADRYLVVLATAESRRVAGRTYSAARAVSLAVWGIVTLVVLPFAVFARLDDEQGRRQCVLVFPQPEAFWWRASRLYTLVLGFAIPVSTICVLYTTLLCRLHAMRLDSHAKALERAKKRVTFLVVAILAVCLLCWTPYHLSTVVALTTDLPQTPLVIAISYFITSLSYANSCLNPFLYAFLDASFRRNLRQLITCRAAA
# Ba/F3 V617F tox – reduced viability of JAK2V617F-dependent Ba/F3 cells, primary screen, JAK2V617F inhibitor project, cell-based, Ba/F3 EpoR-JAK2V617F, luminescence; 220,000 tested, 1.1% active; inhibition, % at 5.6 µM; ATP luminescence;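 active = inhibition above the campaign mean plus 3 SD over all tested compounds, cut at about 24% in these data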;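 also: cytokine-independent growth of Ba/F3 cells driven by EpoR plus mutant JAK2; 0% = DMSO-treated cells and 100% = JAK inhibitor I control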
# BaF3 tox 2 – parental Ba/F3 cell viability inhibition, counter-screen for JAK2V617F inhibitor project, murine pro-B, CellTiter-Glo luminescence | inhibition, % at 5.6 µM | 580 tested, 31% active | AID 1520, 2009 | shares compounds with Ba/F3 V617F tox | cells kept alive by added IL-3;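 active = cell growth inhibition above the hit limit set in the earlier mutant JAK2 cell screen, cut at about 27% in these data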;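 also: plate controls were DMSO-treated cells for no effect and JAK Inhibitor I control wells for full effect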
# JAK2V617F conf – viability loss in Ba/F3 EpoR-JAK2V617F cells, confirmation, JAK2V617F inhibitor project, cell-based, luminescence, triplicate | shares compounds with Ba/F3 V617F tox | CellTiter-Glo luminescence | inhibition, % at 5.6 µM | 580 tested, 66% active | AID 1521, 2009;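 active = mean inhibition above the hit cutoff derived in the earlier primary screen, cut at about 25% in these data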;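 also: 0% = DMSO-treated cells and 100% = JAK inhibitor I control wells; higher means lower luminescence from reduced cell ATP and viability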
# Starred values were filed as active, the others as inactive; · = no result given.
SMILES,BaF3 parental,KLF5 inhibitor,IEC-6 tox,FID counter,GPR7 antagonist,Ba/F3 V617F tox,BaF3 tox 2,JAK2V617F conf
CCOc1ccc(Cc2nnc(N)s2)cc1OCC,3,6,6,-6,-22,4,·,·
Cc1cccc(CS(=O)(=O)c2nnc([C@H](Cc3ccccc3)NC(=O)OC(C)(C)C)o2)c1,1,2,19,-32,8,44*,12,82*
O=C1CCCN1CCCN=c1c([N+](=O)[O-])nn(-c2ccc(Cl)cc2)n1O,25,-18,18,-10,0,32*,8,38*
C1=C(c2ccccc2)Nc2ccccc2N=C1c1ccccc1,1,-92,3,-15,-8,102*,-3,3
COc1ccc(S(=O)(=O)N(CC(=O)O)c2ccccn2)cc1,-1,-19,-1,3,-2,-3,·,·
O=S1(=O)C=C(Sc2nnc(-c3ccccc3)o2)c2ccccc21,-6,-12,-2,-4,6,34*,94*,98*
Cc1ccc(O)c(NC(=O)CSc2ccc(Cl)cc2)c1,23,-34,1,-2,-3,43*,21,71*
Cc1nc(CN(C)Cc2nc(Cc3cccc(F)c3)no2)cs1,3,-24,3,-10,-17,-2,·,·
Cc1ccc(NC2=CC(=O)CC(C)(C)C2)c(N)c1,7,-51,-4,-6,-2,3,·,·
Cc1cccn2c(=O)c3cc(C(=O)NCCN4CCOCC4)c(=N)n(CCc4ccccc4)c3nc12,9,3,-3,18,4,3,·,·
C=CCn1c(CNC(=O)c2ccco2)nnc1SCC(=O)N1c2ccccc2Sc2ccccc21,22,10,3,-36,1,71*,-1,-1
c1ccc(CCNc2nc(-c3ccccn3)nc3ccccc23)cc1,9,1,8,1,-5,58*,10,88*
O=C(NCCCCCCNC(=O)c1ccc(Br)s1)c1ccc(Br)s1,-1,-34,-4,-2,15,37*,-2,20
CC[C@H](C)C(=O)O[C@H]1C[C@@H](C)C=C2C=C[C@H](C)[C@H](CC[C@@H]3C[C@@H](O)CC(=O)O3)[C@H]21,8,-23,-3,-38,-10,3,·,·
Cc1nc2c(=O)n(C)c(=O)n(C)c2nc1Cl,9,-27,19,-1,3,39*,17,62*
CC(=O)Nc1cc2nn(-c3ccccc3)nc2cc1Cl,7,-154,7,3,-5,4,·,·
CCc1nc2oc(C(=O)c3ccccc3)c(N)c2c2c1COC(C)(C)C2,3,3,0,6,-13,3,·,·
COc1cccc(NC(=S)N(CCc2c(C)[nH]c3ccccc23)Cc2cccs2)c1,7,-2,-2,-9,-4,0,·,·
Cc1nc(C#N)c(N/N=C/c2c(F)cccc2Cl)o1,8,-16,4,-6,-4,0,·,·
O=C(/C=C/c1ccc(O)c(O)c1)c1ccc(S(=O)(=O)N2CCCCCC2)cc1,15,-12,8,-4,5,44*,10,85*
COc1cc(/C=C2\COC/C(=C\c3ccc(O)c(OC)c3)C2=O)ccc1O,-8,-23,3,-6,-26,25*,14,91*
CCCC(=O)Nc1ccc(Cl)c(NC(=O)c2cccnc2)c1,2,-21,0,-3,12,60*,-3,-4
O=c1cnn([C@@H]2O[C@H](CO)[C@@H](O)[C@H]2O)c(=O)[nH]1,11,40,16,0,-11,36*,3,68*
Cc1ccc(Nc2nc(-c3ccc(O)c(O)c3)cs2)nc1,17,-1,-3,7,0,92*,95*,99*
Cc1nn(CC(=O)Nc2c(C)n(C)n(-c3ccccc3)c2=O)c(C)c1[N+](=O)[O-],4,-23,-9,8,6,-5,·,·
SMILES,BaF3 parental,KLF5 inhibitor,IEC-6 tox,FID counter,GPR7 antagonist,Ba/F3 V617F tox,BaF3 tox 2,JAK2V617F conf
O=C(Nc1ccc(C#Cc2ccccc2)cc1)C1CC1,12,-45,4,3,0,38*,2,7
O=C1CC(c2ccccc2)=Nc2ccccc2N1,7,3,-2,-2,-4,1,·,·
COc1cccc(OC)c1C(=O)Nc1c(C(=O)N2CCN(C)CC2)oc2ccccc12,·,-29,-6,0,-9,·,·,·
Cc1nn(CC(=O)NCCc2cccs2)c(=O)c2nn(-c3ccccc3)c(C)c12,·,-13,-4,-28,-9,·,·,·
COc1ccccc1N1CCN(CCOc2c(OC)cccc2OC)CC1,5,-1,6,20,-11,26*,-3,22
Cc1cc(NC(=O)c2sccc2C)n(-c2nc3ccccc3[nH]2)n1,3,-26,-10,-9,-4,84*,-5,-4
O=C(c1ccco1)N(Cc1cc2ccccc2[nH]c1=O)CC1CCCO1 (configuration not stated),1,-29,10,-11,5,69*,-2,-4
Cc1nc([N+](=O)[O-])c(Sc2nc3ccccc3n2C)n1Cc1ccccc1,-2,-34,10,-10,-3,28*,5,92*
NC(=O)NC1CCCc2c1[nH]c1ccc(Cl)cc21 (configuration not stated),10,-12,-5,4,-2,-3,·,·
O=C(COC(=O)c1ccncc1)Nc1cc(Cl)ccc1Cl,4,-12,-3,-4,-11,45*,-5,-1
COc1ccc(Nc2nc(N)nc(CCl)n2)cc1,-1,-24,6,-1,-14,45*,-1,65*
c1ccc2c(c1)CCCC2C1=NCCN1 (configuration not stated),0,-6,-1,0,-5,-5,·,·
Cc1cc(-c2ccccc2)nc(N/N=C/c2ccc([N+](=O)[O-])cc2)n1,11,5,3,-2,-8,4,·,·
CC1=CC(C)(C)N(S(=O)(=O)c2ccc(C)cc2)c2ccccc21,11,9,5,-13,9,30*,46*,94*
CCOC(=O)C1CCCN(CCc2ccccc2)C1 (configuration not stated),·,-38,1,2,-21,·,·,·
Nc1nnc(Sc2ccc(Cl)cc2[N+](=O)[O-])s1,1,-7,1,1,20,65*,-5,-11

# Bioassay records from PubChem.
